Screening data deposited in PubChem by several laboratories.
BoNT A protease: BoNT A light chain protease inhibition; multiplex microsphere protease substrate cleavage, flow cytometry; inhibition, % at 10 µM; actives 0.17% (n = 360,000); AID 588499; note: plate controls were buffer without enzyme for full effect and enzyme alone for no effect
BoNT F protease: BoNT F light chain protease inhibition | AID 588497 | inhibition, % at 10 µM | Multiplex microsphere protease cleavage assay, flow cytometry | actives 0.22% (n = 360,000); in the data active = inhibition above about 35%, passing the limit was not always enough; inconclusive = no clear call, values can overlap the other calls; note: plate controls were buffer without enzyme for full effect and enzyme alone for no effect
MazF activator: activators of E. coli MazEF toxin-antitoxin RNase | P0AE70 | FAM/BHQ RNA-DNA oligo cleavage fluorescence, 5 h | actives 0.32% (n = 350,000) | AID 504720 | activation, % at 20 µM; in the data active = activation above about 50%
Target sequence (P0AE70 whole entry, looked up): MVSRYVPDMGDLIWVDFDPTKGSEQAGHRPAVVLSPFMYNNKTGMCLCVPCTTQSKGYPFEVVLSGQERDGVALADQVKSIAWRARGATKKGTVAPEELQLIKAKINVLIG
VHR inh abs: inhibitors of human VHR1 phosphatase (DUSP3) | P51452 | inhibition, % at 13.3 µM | recombinant VHR phosphatase, pNPP absorbance | actives 0.52% (n = 290,000) | AID 1654; in the data active = inhibition above about 50%
Target sequence (P51452 whole entry, looked up): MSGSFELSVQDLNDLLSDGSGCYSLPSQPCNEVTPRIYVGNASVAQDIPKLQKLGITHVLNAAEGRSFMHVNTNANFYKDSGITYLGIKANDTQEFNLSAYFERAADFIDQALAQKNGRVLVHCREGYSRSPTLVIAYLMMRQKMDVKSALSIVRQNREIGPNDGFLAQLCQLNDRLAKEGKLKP
Autofluor counter: counter-screen for toxin protease inhibitors: compound fluorescence. actives 3.1% (n = 360,000). fluorescence intensity (concentration not given with the values). compound autofluorescence counterscreen, microsphere flow cytometry; stronger effect = higher value. AID 624483; in the data active = fluorescence intensity above about 16000; inconclusive = no clear call, values can overlap the other calls
Anthrax LF prot: blocks Bacillus anthracis lethal factor protease; multiplex microsphere protease cleavage assay, LF; inhibition, % at 10 µM; actives 0.12% (n = 360,000); AID 588501; note: plate controls were buffer without enzyme for full effect and enzyme alone for no effect
Active calls of the source: *; ? = inconclusive; . = no result given. Shown are actives, neighbours in structure and some others; about 4% of the full set was active somewhere. Cut-off read from the data, not from the text of the source, unless noted: active = inhibition above about 30%; inconclusive = no clear call, values can overlap the other calls; inactive = below that.

SMILES	BoNT A protease	BoNT F protease	MazF activator	VHR inh abs	Autofluor counter	Anthrax LF prot
Cc1ccsc1C(=O)C1CCCN(Cc2cnc(N3CCOCC3)s2)C1 (stereo not given)	-1.6	-2.3	5.0	32.0	3672	-9.1
O=C(CSc1nnc(-c2ccc(S(=O)(=O)N3CCOCC3)cc2)o1)c1ccccc1F	-1.3	-4.3	-52.8	25.6	9402	-3.6
CCOC(=O)/C(O)=C(\C#N)c1nc2ccccc2[nH]1	1.6	2.8	4.4	29.7	4273	0.1
CCOC(=O)Cc1csc(NC(=O)c2ccc(S(=O)(=O)N3CCCCC3)cc2)n1	?	1.4	6.8	30.5	22414*	2.2
CCOc1cc(NC(=S)Nc2ccccc2)c(OCC)cc1NC(=O)c1ccc(OC)cc1	6.5	8.7	-2.7	14.4	18966*	-11.5
CCc1ccc(C(C)NC(=O)Cn2cnc3c(=O)n(C)c(=O)n(C)c32)cc1 (stereo not given)	0.5	0.4	1.3	8.8	16189*	-0.8
C=CCOc1cccc(C(=O)NC(c2ccccc2)C(C)C)c1 (stereo not given)	-0.7	-0.3	2.1	20.8	3341	1.4
CCOC(=O)C1CCCN(CC(=O)NC2CC2)C1 (stereo not given)	-1.7	1.9	10.2	49.4	16644*	-2.8
O=C(Nc1ccc(Br)cc1Cl)c1cnccn1	?	-6.6	-2.3	-12.8	17512*	-2.6
Cc1nn(Cc2ccccc2Cl)c(C)c1C(=O)Nc1nnc(C2CC2)s1	-0.4	-21.9	-13.0	24.9	4072	0.0
Cn1c(=O)n(Cc2ccccc2)c(=O)c2c1nc(NCC1CCCO1)n2Cc1ccccc1 (stereo not given)	-0.8	-3.2	-0.2	12.5	24036*	-4.2
COc1ccc(CCNC(=O)c2cc3c(=O)n4cccc(C)c4nc3s2)cc1OC	2.5	1.3	1.9	27.7	5149	2.9
O=C(NCCO)C1(c2ccc(Cl)cc2)CCCC1	-2.0	-2.3	-9.6	11.3	24150*	-2.4
CC1Cc2ccccc2N1C(=O)CSc1nnc(-c2ccc(S(=O)(=O)N3CCCC3)cc2)o1 (stereo not given)	?	-4.1	-5.5	33.7	20428*	-0.8
Cc1ccc(S(=O)(=O)N(C)CC(=O)O/N=C(\N)c2ccccn2)cc1	-0.6	1.4	60.9*	10.4	2781	-2.1
O=C(NNC(=O)c1ccc(SCC2CCCO2)c([N+](=O)[O-])c1)c1ccc(Cl)c([N+](=O)[O-])c1 (stereo not given)	6.1	5.2	-5.7	6.4	21281*	-0.7
CCCCn1c(N)c(N(CC(C)C)C(=O)C2CC(=O)N(c3ccccc3C(C)CC)C2)c(=O)[nH]c1=O (stereo not given)	-0.3	13.0	-0.1	.	6265	-2.5
Cc1cc(NC(=O)c2cccc(S(=O)(=O)N3CCCCCC3)c2)no1	-2.3	-5.1	4.5	38.8	17368*	-0.8
C=CCn1c(=NC(=O)c2ccc(S(=O)(=O)N3CCCc4ccccc43)cc2)sc2cc(S(N)(=O)=O)ccc21	1.6	18.5	-16.7	1.0	10353	37.2*
Cc1ccc(-n2c(O)c(C=Nc3ccccc3N)c(=O)[nH]c2=O)cc1C	-0.4	-9.4	-23.8	20.9	2800	0.0
O=c1c2c(-c3ccc([N+](=O)[O-])cc3)csc2nc2n1CCC2	-1.1	-3.7	3.7	-9.1	2659	-6.4
CCc1ccc(-c2nc(CN3CCC(C(=O)NCCN(CC)c4ccccc4)CC3)c(C)o2)cc1	0.0	-15.1	4.6	23.5	6106	-15.3
CCCCn1nnnc1NCc1ccc(N(CC)CC)cc1	-1.7	-3.2	-1.9	21.3	23951*	-3.5
CCOC(=O)c1ccc(NC(=O)CCn2nnc3ccccc32)cc1	0.6	-1.1	1.4	13.2	3894	2.9
Cn1c(=O)n(Cc2ccc(F)cc2)c(=O)c2c1nc1n2CCCN1Cc1ccccc1	0.0	-16.2	4.8	1.2	4864	-1.8
SMILES	BoNT A protease	BoNT F protease	MazF activator	VHR inh abs	Autofluor counter	Anthrax LF prot
Cc1ccccc1-c1nn[nH]n1	-5.0	-4.8	-2.2	-4.1	21118*	-0.2
C(=N\n1cnnc1)/c1ccc(OCc2ccccc2)cc1	1.2	5.5	-1.6	15.4	9724	0.1
CCCc1nc2c([nH]1)c(=O)n(C)c(=O)n2C	-3.0	?	-2.6	59.6*	4112	2.4
Cc1cc(NC(=O)c2cnn3c(C(F)F)cc(C4CC4)nc23)no1	0.9	20.3	-4.5	2.9	3536	-2.5
Cc1nc2ncnn2c(N2CCN(S(=O)(=O)c3ccc(Br)cc3)CC2)c1C	-0.2	5.4	40.4	17.3	4596	0.9
CCOC(=O)c1ncn2c1C(=O)OC2(C)C	?	1.6	4.9	-18.8	19113*	0.9
COc1cc(/C=N/NC(=O)Cn2nc([N+](=O)[O-])cc2C)cc(Br)c1OCc1ccccc1	-1.0	-11.4	-3.9	30.3	4812	-3.6
FC(F)(F)c1cc(-c2ccco2)nc(N2CCN(Cc3ccccc3)CC2)n1	-5.6	-8.9	-12.4	23.2	21755*	-4.0
Cc1cccc(N2CCN(S(=O)(=O)c3ccc4c(c3)n(C)c(=O)c(=O)n4C)CC2C)c1 (stereo not given)	?	7.9	-15.4	34.3	19587*	-3.8
Cc1ccsc1C(=O)Nc1ccccc1N1CCCC1	3.7	0.5	-2.9	.	?	0.8
COc1ccc(C(CNC(=O)c2ccc(S(=O)(=O)Nc3ccccc3OC)cc2)N2CCCC2)cc1 (stereo not given)	-4.0	-1.2	-2.5	.	19637*	-1.6
Cn1c(=O)c2c(nc(Sc3ncccn3)n2Cc2ccc(Cl)cc2)n(C)c1=O	0.0	-7.4	0.0	4.0	4594	-10.5
CCCN(CCC)c1nc(N)c(C#N)c(CC#N)c1C#N	0.3	-5.3	133.7*	1.6	4067	-6.6
C=CCc1cc(C=C2C(=O)NC(=O)NC2=O)cc(OC)c1OCc1ccc(C(=O)O)cc1	-0.4	-2.3	-4.0	-7.4	3962	-2.6
NS(=O)(=O)c1ccc(-c2ccc(/C=N/NC(=O)c3ccc([N+](=O)[O-])cc3)o2)cc1	1.0	5.6	1.9	13.1	3994	2.0
Brc1c(CSc2nncn2-c2ccccc2)nc2ncccn12	0.2	-2.1	4.2	7.0	3344	2.4
Cc1cc(C(=O)CSc2n[nH]c(N)n2)c(C)n1-c1ccc(F)cc1	?	-3.3	-3.9	8.7	22336*	-3.4
C[C@H](NC(=O)c1cc2c([nH]c3ccccc32)c(-c2ccccc2)n1)C(=O)O	-0.8	-1.8	-1.6	7.2	3675	-0.3
O=C(c1nsc(Cl)c1Cl)N1CCCCC1	0.3	-0.2	6.3	-9.8	20635*	-0.6
Cc1nn(-c2ccccc2)c(C)c1C(=O)OCC(=O)NC12CC3CC(CC(C3)C1)C2	2.1	1.8	0.9	17.3	22484*	-0.6
COc1cc2c3c(c1)-c1c(sn(-c4cc(OC)ccc4OC)c1=S)C(C)(C)N3C(=O)C2=O	2.0	1.3	14.8	8.8	21539*	-6.3
Fc1cccc(Cl)c1Cn1ncc2ccccc21	-1.5	-24.1	-1.9	53.0*	3701	-3.4
CCn1ncc(C(=O)Nc2cccc(Cl)c2)c1C	0.6	-3.5	1.9	-11.3	9792	-5.2
COC(=O)C1=C(N)n2c(s/c(=C\c3cccnc3)c2=O)=C(C(=O)OC)C1c1cccnc1 (stereo not given)	.	.	.	-12.3	.	.
Cc1ccc(CSCc2nc3ccccc3[nH]2)cc1	-0.1	-4.2	-11.1	12.0	3450	-3.1
Cc1ccc(/C=C2\CCOC2=O)cc1	4.0	35.3*	-0.6	41.5	3611	13.0
